Compound activity (PubChem BioAssay)
ABCB6 inh MLPCN – inhibitors of human ABC transporter ABCB6; Q9NP58; K562-ABCB6 porphyrin accumulation, flow cytometry, 1 h; stronger effect = lower value; fluorescence ratio to DMSO, % at 10 µM; actives 0.19% (n = 360,000);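 active = fluorescence ratio to DMSO below 75%, the collection mean minus 3 SD; inconclusive = too few cells collected in the well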;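 also: signal is porphyrin accumulated inside mitochondria; 100% equals median channel fluorescence of DMSO control wells; lower ratio means ABCB6 inhibition with less porphyrin fluorescence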
PABP FP inh – PABP-poly(A) binding inhibition. PABP-poly(A) RNA binding, fluorescence polarization. calls only at 35 µM. actives 1% (n = 290,000). AID 2014;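 also: calls also rest on retests at 20 µM and on dose response follow-up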
PHOSPHO1 block – PHOSPHO1 (human) inhibition. AID 1565. inhibition, % at 13.3 µM. actives 1.1% (n = 290,000). recombinant PHOSPHO1, absorbance phosphatase assay; in the data active = inhibition above about 60%
Target sequence (Q8TCT1 whole entry, looked up): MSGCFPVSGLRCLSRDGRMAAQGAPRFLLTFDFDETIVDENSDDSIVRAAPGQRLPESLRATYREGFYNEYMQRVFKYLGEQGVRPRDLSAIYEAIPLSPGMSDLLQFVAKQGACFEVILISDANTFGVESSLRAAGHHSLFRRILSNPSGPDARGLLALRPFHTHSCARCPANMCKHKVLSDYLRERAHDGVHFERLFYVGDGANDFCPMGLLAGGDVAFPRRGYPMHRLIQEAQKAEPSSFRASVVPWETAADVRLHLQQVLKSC
AI-2 QS mod – Vibrio harveyi AI-2 quorum sensing modulation; Vibrio harveyi JMH597 AI-2 luminescence/OD600 ratio, 9 h; stronger effect = lower value; strain lacks LuxN and CqsS sensors; 0 = neutral-control median; AID 2094; activity change, % at 7.5 µM; actives 0.4% (n = 300,000); in the data active = activity change below about -75%, passing the limit was not always enough; inconclusive = no clear call, values can overlap the other calls;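 also: luminescence divided by OD600 gain over 9 h not by final OD600 alone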
MLLE-PAM2 inh – inhibitors of microRNA-mediated deadenylation, human PABP1 MLLE binding; GST-MLLE / FITC-PAM2 fluorescence polarization; P11940; actives 0.36% (n = 360,000); inhibition, % at 20 µM; in the data active = inhibition above about 35%, passing the limit was not always enough;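 also: plate controls were DMSO wells with GST-MLLE for no effect and wells lacking GST-MLLE protein for full effect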
eIF4H inh – inhibitors of RNA binding by human eIF4H; Q15056; eIF4H fluorescence polarization binding assay; inhibition, % at 35 µM; actives 0.94% (n = 290,000); AID 2012;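 also: calls also rest on retests at 20 µM and on dose response follow-up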
* marks the source's active call; other numbers are inactive results. In the library only some 2.6% were active in any assay of this set; here they are far more common. Unless noted, no rule for the calls is given here.

How did CCCCCCOc1ccc(/C=c2\s/c(=C(/C#N)C(=O)NCc3ccco3)n(-c3ccccc3)c2=O)cc1 do in these assays?
ABCB6 inh MLPCN: 104.0; PABP FP inh: inactive; PHOSPHO1 block: 6.3; AI-2 QS mod: 7.7; MLLE-PAM2 inh: -46.7; eIF4H inh: -0.6

How did C=CCCC(=O)N1C[C@H]2CON(C)[C@H]2C[C@H]1c1ccc(N2CCCCC2)cc1 do in these assays?
ABCB6 inh MLPCN: 101.0; MLLE-PAM2 inh: -65.0

What do the screens show for `Cc1cc(NCCCN2CCOCC2)n2c(nc3ccccc32)c1C#N`?
ABCB6 inh MLPCN: 100.0; PABP FP inh: active; PHOSPHO1 block: -13.4; AI-2 QS mod: 13.2; MLLE-PAM2 inh: -13.1; eIF4H inh: 79.5*

What do the screens show for `CN(C)CCN1CCN(C2CN(Cc3cn(Cc4ccccc4)nn3)S(=O)(=O)C2)CC1` (centres undefined)?
ABCB6 inh MLPCN: 98.0

How did CCNC(=O)C1(C)CCN(C(=O)c2ccc(C#N)cc2)C1 (centres undefined) do in these assays?
ABCB6 inh MLPCN: 98.0; MLLE-PAM2 inh: -0.2

How did CSc1ccc(/C=C/C(=O)c2ccc(O)cc2)cc1 do in these assays?
ABCB6 inh MLPCN: 91.0; PABP FP inh: inactive; PHOSPHO1 block: 5.8; AI-2 QS mod: -93.0*; MLLE-PAM2 inh: 16.7; eIF4H inh: 3.9

What do the screens show for `O=C(O[C@@H]1Cc2c(O)cc(O)cc2O[C@@H]1c1cc(O)c(O)c(O)c1)c1cc(O)c(O)c(O)c1`?
PABP FP inh: active; PHOSPHO1 block: 15.8; AI-2 QS mod: 34.8; eIF4H inh: 80.1*

Results for O=C(NC(Cc1ccccc1)c1nc2ccccc2[nH]1)C1CC(=O)N(c2ccc3c(c2)OCCO3)C1 (centres undefined) ?
ABCB6 inh MLPCN: 89.0; PHOSPHO1 block: 95.8*; AI-2 QS mod: 1.7; MLLE-PAM2 inh: -117.3

What do the screens show for `CC(C)NC(=O)c1cc(C2CCCCN2C(=O)c2ccccc2)on1` (centres undefined)?
ABCB6 inh MLPCN: 101.0; MLLE-PAM2 inh: 24.6

Results for C[C@@H]1CN([C@H](C)CO)C(=O)CCCn2nncc2CO[C@H]1CN(C)S(=O)(=O)c1cccc(F)c1 ?
ABCB6 inh MLPCN: 94.0; MLLE-PAM2 inh: -0.9

What do the screens show for `CSc1ccccc1CNC(=O)C1(C)CCCN1CC(C)C` (centres undefined)?
ABCB6 inh MLPCN: 103.0; MLLE-PAM2 inh: -6.8

Results for N#Cc1c(Sc2ncc(C(F)(F)F)cc2Cl)nsc1C/C=N\OCc1c(F)cccc1Cl ?
ABCB6 inh MLPCN: 101.0; PABP FP inh: inactive; PHOSPHO1 block: 78.7*; AI-2 QS mod: 5.8; MLLE-PAM2 inh: -55.0; eIF4H inh: 18.3

Results for COCCn1c(C)cc(C2=NNC(=Nc3ccccc3F)SC2)c1C ?
ABCB6 inh MLPCN: 93.0; PABP FP inh: inactive; PHOSPHO1 block: 88.1*; AI-2 QS mod: 6.3; MLLE-PAM2 inh: 2.0; eIF4H inh: 10.9

How did Cn1c(SCC(=O)c2ccccc2)nnc1-c1cnccn1 do in these assays?
ABCB6 inh MLPCN: 97.0; PABP FP inh: inactive; PHOSPHO1 block: 83.1*; AI-2 QS mod: 4.4; MLLE-PAM2 inh: -16.6; eIF4H inh: -2.3

What do the screens show for `O=C(CSc1ncn[nH]1)N1N=C2/C(=C/c3ccco3)CCCC2C1c1ccco1` (centres undefined)?
ABCB6 inh MLPCN: 93.0; PABP FP inh: inactive; PHOSPHO1 block: 87.4*; AI-2 QS mod: 2.7; MLLE-PAM2 inh: -7.3; eIF4H inh: -0.8

Results for Cc1ccc(Cl)cc1-c1cc(C(=O)N2CCN(c3ccncc3)CC2)[nH]n1 ?
ABCB6 inh MLPCN: 101.0; MLLE-PAM2 inh: -3.2

What do the screens show for `CCCCc1c(-c2cccc(Br)c2)ncn1CCc1ccccc1OC`?
ABCB6 inh MLPCN: 112.0

What do the screens show for `N#CCCN(Cc1ccccc1)C(C(=O)NC1CCCCC1)c1ccnc2ccccc12` (centres undefined)?
ABCB6 inh MLPCN: 92.0; MLLE-PAM2 inh: 1.5

How did C=CCN1C(=O)/C(=C\c2ccc(OC(=O)c3ccco3)c(OC)c2)SC1=S do in these assays?
ABCB6 inh MLPCN: 217.0; PABP FP inh: inactive; PHOSPHO1 block: -23.2; AI-2 QS mod: 23.4; MLLE-PAM2 inh: -0.9; eIF4H inh: -10.1

What do the screens show for `CC(C)C[C@H](NC(=O)/C=C/[C@H]1O[C@@H](n2ccc(=O)[nH]c2=O)[C@H](O)[C@@H]1O)C(=O)O`?
ABCB6 inh MLPCN: 99.0; MLLE-PAM2 inh: -5.8

How did c1cnc2ccc(C(c3nnnn3C3CCCC3)N3CCN(c4nc5ccccc5s4)CC3)cc2c1 (centres undefined) do in these assays?
ABCB6 inh MLPCN: 90.0; PABP FP inh: active; PHOSPHO1 block: -29.3; AI-2 QS mod: 34.8; MLLE-PAM2 inh: -7.4; eIF4H inh: active

Results for COC(=O)c1c(NC(=O)c2ccc([N+](=O)[O-])o2)sc2c1CCN(C(C)C)C2 ?
ABCB6 inh MLPCN: 108.0; PABP FP inh: inactive; PHOSPHO1 block: 2.5; AI-2 QS mod: -89.8*; MLLE-PAM2 inh: 12.8; eIF4H inh: -10.0

How did COc1ccc(-c2ccc(/C=N/N3C(=O)C4C5C=CC(C6CC56)C4C3=O)o2)c([N+](=O)[O-])c1 (centres undefined) do in these assays?
ABCB6 inh MLPCN: 102.0; PABP FP inh: active; PHOSPHO1 block: -9.7; AI-2 QS mod: -61.5; MLLE-PAM2 inh: 19.3; eIF4H inh: 63.5*

How did O=C(NC(=S)NC(CO)Cc1ccccc1)c1ccc(F)cc1 (centres undefined) do in these assays?
ABCB6 inh MLPCN: 98.0; PABP FP inh: inactive; PHOSPHO1 block: 43.1; AI-2 QS mod: 9.9; MLLE-PAM2 inh: 33.3*; eIF4H inh: 2.0

How did Cc1cc(SCC(=O)NC(=O)NCc2ccco2)nc2ccccc12 do in these assays?
ABCB6 inh MLPCN: 100.0; PABP FP inh: inactive; PHOSPHO1 block: 26.1; AI-2 QS mod: 8.5; MLLE-PAM2 inh: 7.0; eIF4H inh: -6.2

What do the screens show for `COc1ccccc1CNC(=O)Cn1cccc1C(=O)c1ccccc1C`?
ABCB6 inh MLPCN: 102.0; PHOSPHO1 block: 75.4*; AI-2 QS mod: -0.4; MLLE-PAM2 inh: 1.6

What do the screens show for `COc1ccc(Cl)cc1NC(=O)CCc1ccccc1`?
ABCB6 inh MLPCN: 95.0; PABP FP inh: inactive; PHOSPHO1 block: -6.8; AI-2 QS mod: -2.0; MLLE-PAM2 inh: -2.1; eIF4H inh: 2.8

Results for N#Cc1sc(NCc2ccccc2)nc1Cl ?
ABCB6 inh MLPCN: 93.0; PABP FP inh: inactive; PHOSPHO1 block: 61.5*; AI-2 QS mod: 0.8; MLLE-PAM2 inh: 8.4; eIF4H inh: 7.2

How did O=C(c1ccccc1)c1ccc2nc(-c3ccco3)c(-c3ccco3)nc2c1 do in these assays?
ABCB6 inh MLPCN: 96.0; PABP FP inh: inactive; PHOSPHO1 block: -103.3; AI-2 QS mod: 28.8; MLLE-PAM2 inh: 1.6; eIF4H inh: 96.5

Results for CC(O)(c1cccc(F)c1)c1nc(-c2cccc3cccnc23)cs1 (centres undefined) ?
ABCB6 inh MLPCN: 90.0; MLLE-PAM2 inh: 3.0
